Several values for one entry are separate records, joined by “and”; a condition that tells them apart may be missing. Equal entries are not always repeated. Hit rate of the full screen: of about 78,000 compounds, about 1,800 (2.3%) were called active. Roughly 27% stayed inconclusive and do not appear here. Cut-off read from the data, not from the text of the source: active = inhibition above about 30%; inconclusive = mostly about 10% to 28%; inactive = weaker than that. This excerpt belongs to a sample that is enriched for actives.
Biological target: Interleukin-1 receptor-like 1 (Homo sapiens) (UniProt Q01638)
Sequence (Q01638 whole entry, looked up): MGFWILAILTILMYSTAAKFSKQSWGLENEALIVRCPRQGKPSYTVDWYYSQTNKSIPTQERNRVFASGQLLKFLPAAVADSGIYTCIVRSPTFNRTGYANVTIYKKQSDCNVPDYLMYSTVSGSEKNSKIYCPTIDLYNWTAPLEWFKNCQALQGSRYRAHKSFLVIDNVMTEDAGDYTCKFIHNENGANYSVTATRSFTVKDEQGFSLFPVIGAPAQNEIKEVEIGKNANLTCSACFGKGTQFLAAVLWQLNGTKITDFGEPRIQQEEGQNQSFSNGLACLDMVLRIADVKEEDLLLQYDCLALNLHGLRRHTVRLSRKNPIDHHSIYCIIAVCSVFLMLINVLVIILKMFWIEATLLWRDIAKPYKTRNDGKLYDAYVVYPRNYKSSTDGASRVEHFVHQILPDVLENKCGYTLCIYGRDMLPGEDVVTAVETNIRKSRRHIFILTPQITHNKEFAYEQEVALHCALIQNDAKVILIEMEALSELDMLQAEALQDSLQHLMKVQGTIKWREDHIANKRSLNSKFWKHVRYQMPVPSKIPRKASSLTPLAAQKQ
Assay: inhibitors of human ST2 (IL1RL1) binding to IL-33, primary screen, biochemical, AlphaLISA (AID 1259354)
Conditions: AlphaLISA ST2-Fc/biotin-IL-33 interaction, 1 h; at 17 µM, stronger effect = higher value

SMILES | inhibition
CC1CN(C2CC(=O)N(c3ccc(Br)cc3Br)C2=O)CC(C)O1 (stereo not drawn) | inactive
CC1CCN(S(=O)(=O)c2ccc(Cl)c(S(=O)(=O)N3CCC(C)CC3)c2)CC1 | inactive
COc1ccc(S(=O)(=O)Nc2c(C)n(C)n(-c3ccccc3)c2=O)cc1 | inactive
Cc1cc(C(=O)N(CC2CCN(C3Cc4ccccc4C3)CC2)CC2CCCO2)nc(C)n1 (stereo not drawn) | inactive
Cc1cc(C)c2c(CC(=O)NCc3cccnc3N3CCOCC3)coc2c1 | inactive
CCc1ccc(S(=O)(=O)N=C2C=C(Br)C(=O)c3ccccc32)cc1 | 36% (active)
CC(C)NC(=O)C(CCO)NC(C)C (stereo not drawn) | inactive
Fc1cccc(N2N=C(/C=C/c3cccs3)CC2c2cccs2)c1 (stereo not drawn) | 32% (active)
O=C(Nc1ccc2c(c1)OCO2)C1CCN(S(=O)(=O)c2ccc(F)cc2)CC1 | inactive
CC(=O)C1=C(C)OC(N)=C(C#N)C1c1ccccc1 (stereo not drawn) | inactive
Cn1c(=O)c2c(SCC(=O)NC3CCCC3)nc(-c3ccc(F)cc3)nc2n(C)c1=O | inactive
Cc1ccc2ncc(NC(=O)c3cccs3)c(=O)n2c1 | 83% (active)
O=C1CN(C(=O)c2nn(CCCc3ccccc3)c3c2CN(Cc2cccnc2)CC3)CCN1 | inactive
Cc1ccncc1C(=O)N1CCC(=O)N(CC2CC2)C(C(C)C)C1 (stereo not drawn) | inactive
COc1cccc(N2CCN(Cc3cccs3)CC2)c1 | inactive
COc1cc(NS(=O)(=O)c2ccc3c(c2)CCN3C(=O)C2CC2)cc(OC)c1 | inactive
Cc1cc(NCCN2CCCCCC2)n2c(nc3ccccc32)c1C#N | 45% (active)
CC1CCN(c2ccc(C(=O)O)cc2[N+](=O)[O-])CC1 | inactive
COc1ccc2cc(-c3ccccc3NC(=O)CN)ccc2c1 | inactive
COc1ccccc1C(=O)N/C(=C/c1ccc2c(c1)OCO2)C(=O)Nc1cccc(C(=O)O)c1 | 39% (active)
CCCc1nc(CN(C)C(=O)c2c(O)cccc2O)no1 | inactive
CN(Cc1ccccc1)C(=O)CN(C)S(=O)(=O)c1ccc(Cl)cc1 | inactive

SMILES | inhibition
CN(C)c1ccc(/C=C2\N=C(c3cccc(I)c3)OC2=O)cc1 | inactive
COc1cc2c(cc1OC)[C@H]1CN3CCc4cc(OC)c(OC)cc4[C@@H]3CN1CC2 | inactive
O=C(CCCc1ccccc1)NC1CCCCC1 | inactive
Cc1cccc(C)c1OCC(=O)Nc1ccc([N+](=O)[O-])cc1 | inactive
O=[N+]([O-])c1ccc(CN2CCN(Cc3ccccc3)CC2)s1 | inactive
Cc1ccc(C(=O)N2N=C(c3ccccc3)CC2c2ccccc2)cc1 (stereo not drawn) | inactive
COCCO[C@H]1[C@H](NC(=O)C(C)C)c2ccccc2C12CCN(C(=O)c1cc(C(C)C)on1)CC2 | inactive
COCCNC(=O)C1C2C=CC3(CN(Cc4ccccc4Cl)C(=O)C13)O2 (stereo not drawn) | inactive
Fc1ccccc1CSc1nnc2c(n1)OC(c1cccnc1)Nc1ccccc1-2 (stereo not drawn) | inactive
CC1=NN(Cc2ccccc2)C(=O)/C1=C/c1ccc(N(C)C)cc1 | 44% (active)
COc1ccc(C(=O)Nc2c3c(nn2-c2ccc(F)cc2)CS(=O)C3)c(OC)c1 (stereo not drawn) | inactive
COc1ccc(C2C(C(=O)N3CCC(C)CC3)c3cc(OC)c(OC)cc3C(=O)N2C)cc1 (stereo not drawn) | inactive
C=CCn1c(=O)c2c(nc3n2CCN3c2ccc(C)cc2)n(C)c1=O | inactive
CCOCCCNC(=O)c1oc2ccc(S(=O)(=O)N3CCC(C)CC3)cc2c1C | inactive
O=C(COc1ccc([N+](=O)[O-])cc1)Nc1ccc(N2CCCC2)cc1 | 60% (active)
COC(=O)c1cccc(-c2nccn2CCc2cccc(F)c2)n1 | inactive
COc1ccc(-c2cc(C(F)(F)F)nc(NCc3cccnc3)n2)cc1 | inactive
O=[N+]([O-])c1cccc(S(=O)(=O)Nc2cccnc2Cl)c1 | inactive
COc1ccc(C2=NN3COc4ccc(Br)cc4C3C2)cc1 (stereo not drawn) | 36% (active)
COCCn1ccnc1-c1[nH]cnc1-c1ccccc1 | inactive
CN(Cc1ncc[nH]1)C(=O)C1CCN(Cc2ccco2)CC1 | inactive
O=[N+]([O-])c1cc(Cl)ccc1N1CCN(c2ccc([N+](=O)[O-])c3cccnc23)CC1 | 56% (active)

SMILES | inhibition
O=C(c1cccc(I)c1)n1nnc2ccccc21 | inactive
COc1ccc2nc(NC(=O)Cc3c(C(=O)O)n(C)c4ccccc34)sc2c1 | inactive
CCC(C)(C)C1CCc2c(sc(NC(=O)c3cc(OC)c(OC)c(OC)c3)c2C(N)=O)C1 (stereo not drawn) | inactive
COc1cccc(-c2c(C#N)c(N)n3c(nc4ccccc43)c2C#N)c1 | inactive
CSCc1nnc(NC(=O)c2ccc(S(=O)(=O)N3CCCc4ccccc43)cc2)o1 | inactive
Fc1cccc(Cl)c1C1CC(c2ccccc2)Nc2ncnn21 (stereo not drawn) | inactive
NC(=O)c1c(NC(=O)c2cc(=O)c3ccccc3o2)sc2c1CCCCC2 | inactive
CC1=C(C(N)=O)C(c2ccccc2Cl)n2ncnc2N1 (stereo not drawn) | inactive
Cc1cc(=O)[nH]c(SCC(=O)Nc2ccc(F)cc2)n1 | inactive
CN(C)CCCn1c(-c2ccc(Cl)cc2)csc1=Nc1ccccc1 | 63% (active) and 45% (active)
O=c1c2c(nc(SCc3ccccc3F)n1-c1ccccc1)CCS2 | inactive
CN(Cc1ccccc1)C(=O)CN1C(=O)/C(=C\c2cccc(Cl)c2)Sc2ccccc21 | 44% (active)
CCOc1ccc(S(=O)(=O)Nc2ccccc2F)c2cccnc12 | inactive
N#C/C(=C/c1ccc2c(c1)OCO2)c1nc(-c2cccc(Br)c2)cs1 | 30% (active)
OCc1ccc(CN2CCC(n3cc(C4CCCCC4)nn3)CC2)o1 | inactive
Clc1cccc(CN2CCN(c3ccccn3)CC2)c1 | inactive
CCCOc1ccc(CC(=O)O)cc1OC | inactive
N#CC(c1ccco1)N1CCN(C(C#N)c2ccco2)CC1 (stereo not drawn) | inactive
O=C(CCN1C(=O)c2ccccc2C1=O)Nc1cccc(C(F)(F)F)c1 | inactive
CC1CCCC(C)N1C(=O)c1cccc2c1-c1ccccc1C2=O (stereo not drawn) | inactive
O=C(Nc1ccc([N+](=O)[O-])cc1Br)c1cncc(Br)c1 | 47% (active)
CCN(CC)S(=O)(=O)c1ccc(OC)c(NC(=O)c2cc(OC)c(OC)c(OC)c2)c1 | inactive

SMILES | inhibition
c1ccc(-c2csc3ncnc(N4CCCCC4)c23)cc1 | inactive
CCN(CC)C(=O)Cn1cnc2sc(C(=O)Nc3cccc(C(F)(F)F)c3)c(C)c2c1=O | inactive
O=c1/c(=C/c2cccc([N+](=O)[O-])c2)sc2n1CN(c1cccc(C(F)(F)F)c1)CN=2 | inactive
Cc1nn(-c2cccc(Br)c2)c(C)c1[C@@H]1C=C[C@@H](NS(=O)(=O)c2ccccc2)C1 | inactive
CN1CCN(C(=O)CC2(c3ccccc3Cl)CC(=O)N(C3CCCC3)C2=O)[C@@H](c2ccccc2)C1 (stereo partly drawn) | inactive
O=C(CN1CCOC1=O)NCc1cnn2ccccc12 | inactive
O=C1N=C(N2CCOCC2)S/C1=C/c1ccc(F)cc1 | inactive
Brc1ccc(CSc2cccc3cccnc23)cc1 | inactive
O=C(Nc1ccccc1)/C(=C/c1ccc2c(c1)OCO2)NC(=O)c1ccc(Br)o1 | inactive
N#Cc1c2c(c(-n3ccnc3)n3c1nc1ccccc13)CCC2 | inactive
CCC(=O)Nc1ccc(Nc2nc(C)cc(Nc3ccc(OC)cc3)n2)cc1 | inactive
CCOc1ccc(-c2cc(C)n3nc(C(=O)OC)cc3n2)cc1 | inactive
O=C(Nc1nc2c(cc3c4c(cccc42)CC3)s1)c1ccc(S(=O)(=O)N2CCOCC2)cc1 | inactive
CC(=O)c1ccc(NC(=O)CCC2CCCCC2)cc1 | inactive
CCc1c(-c2ccccc2)nc2ccccc2c1C(=O)NCC1CCCO1 (stereo not drawn) | inactive
CCn1c(=O)cc(O)c2ccccc21 | 85% (active)
Cc1cccc(NC(=O)CN2C(=O)CC(c3ccccc3)=Nc3ccccc32)c1 | inactive
COc1ccc(OC)c(S(=O)(=O)NCCC(C)C)c1 | inactive
O=C(CSCc1ccccc1)Nc1c(-c2ccc(F)cc2)nc2ccccn12 | inactive
CCOc1ccc(S(=O)(=O)N=C2C=C(Nc3ccc(C)cc3)C(=O)c3ccccc32)cc1 | 91% (active)
COc1ccccc1OCCNC(=O)c1ccccc1O | inactive
FC(F)(F)c1ccnc(NCc2cccnc2-n2ccnc2)c1 | inactive

SMILES | inhibition
O=C1NC(=O)/C(=C\c2ccc(-c3cccc(Cl)c3)o2)S1 | inactive
CCC1=Nc2cc(C(=O)NCCN(CC)CC)ccc2Sc2ccc(C)cc21 | inactive
O=C1CC(N2CCc3ccccc3C2)C(=O)N1c1ccc([N+](=O)[O-])cc1 (stereo not drawn) | inactive
O=C(CCCn1cnnn1)N1CCOC(c2ccc(Cl)c(Cl)c2)C1 (stereo not drawn) | inactive
CC(C)c1ccc(-c2nc(N3CCCCC3)nc3n[nH]c(N)c23)cc1 | inactive
COc1ccc(N2CCN(Cc3ccc(Br)s3)CC2)cc1 | 39% (active)
CCN1CC(NC2CCN(c3ccc(OC)cc3)CC2)CC1=O (stereo not drawn) | inactive
O=C(CN1CCN(Cc2cccc(Cl)c2)C1=O)N1CCCC1 | inactive
Cc1ccc(Sc2c(C)nn(C(=O)c3ccc([N+](=O)[O-])cc3)c2C)cc1 | 60% (active)
Cc1ccc(-n2c(SCC(=O)Nc3ccccc3C(F)(F)F)nc3c(c2=O)SCC3)cc1 | inactive
Cc1ccc(NC(=O)c2ccc(Br)o2)c(C)c1 | inactive
CCOc1ccc(Sc2cc(C(=O)NC3CC3)c3ccccc3n2)cc1 | inactive
CN(C)CCCNc1c2c(c(C#N)c3nc4ccccc4n13)CCC2 | 51% (active)
CCSc1ncc(CN2CC[C@@H](N(C)CCc3ccccn3)[C@H](O)C2)cn1 | inactive
N=C1S/C(=C\c2ccc(N3CCOCC3)cc2)C(=O)N1c1ccccc1Cl | 31% (active)
COc1ccc(NS(=O)(=O)c2ccc(Cl)cc2)cc1 | inactive
Cn1c(CC2CCNCC2)nnc1SCCOc1ccc(Cl)cc1 | inactive
Cc1ccc(N2C(=O)CC(Nc3ccc(N4CCOCC4)cc3)C2=O)c(Br)c1 (stereo not drawn) | 56% (active)
CCOC(=O)c1sc2nc3n(c(=O)c2c1C)N=C(c1ccccc1)CS3 | inactive
O=C(CN1CCCCC1)N1c2ccccc2Sc2ccc(C(F)(F)F)cc21 | inactive

Reference: PubChem BioAssay AID1259354 (Paczesny and Yang Labs, IUPUI and University of Michigan, 2018)
